Assay outcomes from PubChem BioAssay.
SW480 rereplic = A quantitative high throughput screen for small molecules that induce DNA re-replication in SW480 colon adenocarcinoma cells; 340,000 compounds, 1.8% hits; SW480 DNA re-replication, Hoechst DNA content imaging, 48 h; Potency, µM (titrated, usually from 46.1 µM), most hits filed as activators; further: nearly all actives have a fitted effect of over 55% in size
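Treated cells incubate 48 hr (37 C, 5% CO2), are stained 40 min with Hoechst, and nuclear fluorescence is enumerated; a rise in nuclei with high DNA signal marks re-replication.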
KB-3-1 cytotox = qHTS assay for MDR1-selective chemotherapeutics: Primary screen using the parental adenocarcinoma cell KB-3-1. KB-3-1 viability, CellTiter-Glo ATP luminescence, 72 h. Potency, µM (titrated, usually from 46.1 µM), most hits filed as cytotoxic. 400,000 compounds, 1.4% hits. AID 1347075, 2019; further: nearly all actives have a fitted effect of over 60% in size
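Parental KB-3-1 viability, qHTS format: 72 h compound exposure, 37 °C; CellTiter-Glo; media-only wells and DMSO plates as controls; concentration-effect fits on corrected data.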
KCNH2 3.1 inh = qHTS for Inhibitors of KCHN2 3.1: Mutant qHTS | AID 720553, 2013 | U2OS KCNH2 3.1, thallium flux FluxOr; stronger effect = lower value | 340,000 compounds, 0.95% hits | activity change, % (tested at about 1.8 µM);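 active means maximum activity change below -70%; inconclusive means maximum activity change from -70% to -50%; inactive means maximum activity change above -50%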;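 further: thallium influx rate constant from kinetic fluorescence after stimulation buffer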
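Thallium flux via FluxOr fluorescence (Red40 quencher, 45 min loading) in U2OS cells virally expressing the KCNH2 3.1 isoform (1.77 x 10^8 /mL virus, overnight at 37 C). Rate constants from 2-min kinetic reads post-stimulation, normalised to positive and negative controls.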
MCF10A rerep = A quantitative high throughput screen for small molecules that induce DNA re-replication in MCF 10a normal breast cells; 350,000 compounds, 2.9% hits; Potency, µM (highest dose often 46.1 µM), hits mostly activators; MCF 10A DNA re-replication, Hoechst nuclear intensity, 48 h; further: nearly all actives have a fitted effect of over 50% in size
KB-V1 MDR tox = qHTS assay for MDR1-selective chemotherapeutics: Primary screen using the drug-selected MDR subline cells KB-V1 | 400,000 compounds, 3.4% hits | Potency, µM (highest dose often 46.1 µM), hits mostly cytotoxic | KB-V1 MDR cells viability, CellTiter-Glo, 72 h; further: nearly all actives have a fitted effect of over 60% in size
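Potencies derive from concentration-effect curves fitted to normalized luminescence (CellTiter-Glo) of KB-V1 cells treated for 72 h at 37 degrees C in phenol-red-free DMEM containing 10% FBS.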
hERG WT inh = qHTS for Inhibitors of KCHN2 3.1: Wildtype qHTS | AID 720551, 2013 | 340,000 compounds, 0.37% hits | activity change, % at 1.84 µM | U2OS, BacMam KCNH2, thallium flux FluxOr; stronger effect = lower value | Voltage-gated inwardly rectifying potassium channel KCNH2 (Homo sapiens), Q12809;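 active means maximum activity change below -70%; inconclusive means maximum activity change between -70% and -50%; inactive means maximum activity change above -50%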
Target sequence (Q12809 whole entry, looked up): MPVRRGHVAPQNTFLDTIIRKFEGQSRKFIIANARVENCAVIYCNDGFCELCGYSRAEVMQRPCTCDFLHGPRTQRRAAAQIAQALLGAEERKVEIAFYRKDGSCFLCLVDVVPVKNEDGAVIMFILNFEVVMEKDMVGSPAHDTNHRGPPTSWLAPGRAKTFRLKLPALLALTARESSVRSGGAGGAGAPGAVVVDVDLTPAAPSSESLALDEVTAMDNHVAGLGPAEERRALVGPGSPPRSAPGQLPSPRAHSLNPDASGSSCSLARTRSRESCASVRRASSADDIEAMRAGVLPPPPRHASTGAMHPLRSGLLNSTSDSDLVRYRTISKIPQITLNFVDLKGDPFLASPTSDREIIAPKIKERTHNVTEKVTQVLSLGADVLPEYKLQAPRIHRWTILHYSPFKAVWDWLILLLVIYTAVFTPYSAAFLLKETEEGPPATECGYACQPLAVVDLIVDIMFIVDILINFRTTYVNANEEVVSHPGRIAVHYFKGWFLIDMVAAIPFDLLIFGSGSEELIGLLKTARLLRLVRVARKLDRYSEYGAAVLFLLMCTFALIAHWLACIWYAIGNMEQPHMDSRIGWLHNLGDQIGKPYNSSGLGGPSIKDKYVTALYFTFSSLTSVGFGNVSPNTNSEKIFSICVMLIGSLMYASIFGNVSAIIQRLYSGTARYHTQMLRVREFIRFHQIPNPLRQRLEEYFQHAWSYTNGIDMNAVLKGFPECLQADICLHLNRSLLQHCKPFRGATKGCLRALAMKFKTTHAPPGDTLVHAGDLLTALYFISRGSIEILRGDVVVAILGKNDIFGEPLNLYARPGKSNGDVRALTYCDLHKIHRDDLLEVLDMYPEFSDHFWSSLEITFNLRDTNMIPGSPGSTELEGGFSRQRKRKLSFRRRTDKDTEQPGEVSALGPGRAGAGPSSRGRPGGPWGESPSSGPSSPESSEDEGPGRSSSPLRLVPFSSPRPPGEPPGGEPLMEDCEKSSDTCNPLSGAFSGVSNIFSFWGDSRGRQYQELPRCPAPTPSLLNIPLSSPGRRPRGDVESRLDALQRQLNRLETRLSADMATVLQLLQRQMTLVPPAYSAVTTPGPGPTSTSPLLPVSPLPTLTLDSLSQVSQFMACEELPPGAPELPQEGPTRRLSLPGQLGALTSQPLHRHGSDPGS
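U2OS cells transduced with wild-type KCNH2 virus are loaded with FluxOr dye for 45 min, and thallium flux is measured in kinetic reads before and after stimulation buffer. Rate constants are normalized to DMSO controls.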
Of the large screens only hits and unclear results are named; the others gave an inactive call. A selection: hits, their analogues and other compounds. The true share with any hit is near 7.6%. Unless noted, the call rests on the fitted dose curve; in most records, active means well fitted curve in the direction sought with a large enough effect; inconclusive means small, poorly fitted or top-dose-only effect, or another doubt; inactive means no such curve, though single readings can be large; an effect the other way counts as inactive or inconclusive.

CC(Sc1ccc(Cl)cc1)C(=O)Nc1ccc(S(=O)(=O)N2CCOCC2)cc1 (stereo unspecified)	KB-3-1 cytotox inconclusive, KB-V1 MDR tox inconclusive
COc1ccccc1C(=O)OCC(=O)NC12CC3CC(CC(C3)C1)C2	none
Cc1cccc(NC(=S)NNC(=O)c2ccccc2OC(F)F)c1	KB-3-1 cytotox inconclusive, MCF10A rerep inconclusive, KB-V1 MDR tox 16µM
Cc1onc(-c2c(F)cccc2Cl)c1C(=O)Nc1sc2c(c1C(N)=O)CCC2	SW480 rereplic inconclusive, KB-3-1 cytotox inconclusive, MCF10A rerep 5µM, KB-V1 MDR tox inconclusive
O=C(c1ccc(C(F)(F)F)cc1)N1CCC(=O)N([C@H](COCc2ccc(C(F)(F)F)cc2)Cc2ccccc2)CC1	KB-V1 MDR tox inconclusive (no result: SW480 rereplic, KCNH2 3.1 inh, MCF10A rerep, hERG WT inh)
Cc1cn(CC(C)C)c(=O)n(-c2ccccc2)c1=O	KB-3-1 cytotox inconclusive, KB-V1 MDR tox inconclusive
CC(C)CN1CCC(=O)N([C@H](COc2ccccc2)Cc2ccccc2)CC1	SW480 rereplic inconclusive, KCNH2 3.1 inh -90, KB-V1 MDR tox inconclusive
Cc1ccc(-c2cc(C(=O)N/N=C/c3ccccc3O)n[nH]2)o1	SW480 rereplic 3.3µM, KB-3-1 cytotox inconclusive, MCF10A rerep 18µM, KB-V1 MDR tox inconclusive
Cc1ccc(S(=O)(=O)N2C[C@H]3C(=O)C[C@@H](c4ccccc4)N(S(=O)(=O)c4ccccc4C)[C@H]3C[C@H]2c2ccccc2)cc1	none (no result: SW480 rereplic, KCNH2 3.1 inh, MCF10A rerep, hERG WT inh)
c1ccc2c(c1)ncn2CCCCOc1ccc2c(c1)CCC2	SW480 rereplic inconclusive, KB-3-1 cytotox inconclusive, MCF10A rerep 21µM, KB-V1 MDR tox inconclusive
CCN1CCN(c2ccc(NC(=O)c3ccc(Cl)c(S(=O)(=O)N4CCCC4)c3)cc2)CC1	SW480 rereplic inconclusive, MCF10A rerep inconclusive
COCCOC(=O)c1[nH]c2c(c1C)C(=O)CC(c1cccs1)C2 (stereo unspecified)	SW480 rereplic 2.6µM, KB-3-1 cytotox 1.8µM, MCF10A rerep inconclusive, KB-V1 MDR tox 1.5µM
O=C(NCc1ccccc1)c1cc2nc(C3CC3)cc(C(F)(F)F)n2n1	KB-V1 MDR tox 23µM
Cc1cccc(NC(=O)c2cccc(Cn3cc(Br)c([N+](=O)[O-])n3)c2)c1C	KB-3-1 cytotox inconclusive, KB-V1 MDR tox 11.6µM
Cc1cc(NC(=O)CSc2nnc(-c3ccoc3C)o2)no1	SW480 rereplic 21µM
Cc1cc(CN2CCN(CC(=O)Nc3cc(C(F)(F)F)ccc3-n3cncn3)CC2)no1	KB-V1 MDR tox 23.1µM
C=C(CN(C)C)C(=O)c1ccc(C)cc1C	SW480 rereplic 5.8µM, KB-3-1 cytotox inconclusive, MCF10A rerep 2.9µM, KB-V1 MDR tox inconclusive
Cc1cc(C)n(-c2nc(Nc3ccccc3C(F)(F)F)nc(-n3nc(C)cc3C)n2)n1	SW480 rereplic inconclusive, MCF10A rerep inconclusive, KB-V1 MDR tox 0.92µM
COc1cccc(/C=N/Nc2ccc([N+](=O)[O-])cn2)c1O	SW480 rereplic 1.2µM, KB-3-1 cytotox 5.2µM, MCF10A rerep inconclusive
c1ccc(NCc2cccnc2)cc1	none
CCc1cccc(NC(=O)c2cc3c(=O)oc4ccc(C)cc4c3s2)c1	none (no result: SW480 rereplic, KCNH2 3.1 inh, MCF10A rerep, hERG WT inh)
COc1ccccc1N1CCN(C(=O)c2ccc(CN3CCOCC3)cc2)CC1	none
c1ccc(CN=C2NN=C(c3ccccc3)CS2)cc1	KB-3-1 cytotox inconclusive
COc1cccc(-c2noc(CCC(=O)NC3CCCC3)n2)c1	none
O=C(Cn1c(=O)ccc2cc(S(=O)(=O)N3CCCC3)ccc21)Nc1ccccc1	none (no result: SW480 rereplic, KCNH2 3.1 inh, MCF10A rerep, hERG WT inh)
CCOC(=O)c1c(-c2ccccc2)csc1NC(=O)CCN1CCOCC1	MCF10A rerep inconclusive, KB-V1 MDR tox inconclusive (no result: SW480 rereplic)
CC(=O)Nc1ccc(/C=N/NC(N)=S)cc1	none (no result: KB-3-1 cytotox, KCNH2 3.1 inh, KB-V1 MDR tox, hERG WT inh)
C/C(N)=C(/C#N)C(=O)CSc1nc2ccccc2c(=O)n1CCCOC(C)C	none
CCCCNC(=O)/C(C#N)=C/c1cccnc1	MCF10A rerep inconclusive
CC(C)CNC(=O)c1c(N)n(/N=C/c2ccccn2)c2nc3ccccc3nc12	SW480 rereplic inconclusive, MCF10A rerep 18.4µM
COc1ccc(C)cc1NC(=O)Nc1ccc2c(c1)CCC2	MCF10A rerep 23.1µM
CS(=O)(=O)c1ccc(C(=O)NCCN2C(=O)S/C(=C\c3cccnc3)C2=O)cc1[N+](=O)[O-]	SW480 rereplic 2.1µM, KB-3-1 cytotox inconclusive, MCF10A rerep 13µM (no result: hERG WT inh)
O=C(c1ccc2c(=O)n(Cc3ccccc3Cl)c(=S)[nH]c2c1)N1CCOCC1	none
CN(C)c1ccc(CC(=O)N2CCCC(c3cc(C(=O)Nc4ccc(F)c(Cl)c4)no3)C2)cc1 (stereo unspecified)	KB-3-1 cytotox inconclusive, KB-V1 MDR tox 20.6µM (no result: SW480 rereplic, KCNH2 3.1 inh, MCF10A rerep, hERG WT inh)
O=C(CSc1nncn1-c1ccccc1F)NC1CCCCC1	KCNH2 3.1 inh -118, KB-V1 MDR tox 21µM
Cc1ccc(-c2nc(Nc3cccc(C)c3)sc2CC(=O)O)cc1	SW480 rereplic inconclusive, MCF10A rerep 21µM
Cc1cccc(N2CCN(C(=O)CCNC(=O)Cn3ccc4ccccc4c3=O)CC2)c1C	KB-V1 MDR tox 21µM
Cc1ccc(-c2csc(N3CCC[C@@H]3C(=O)NCCn3c(-c4ccncc4)nc4ccccc43)n2)cc1	KB-3-1 cytotox inconclusive, KCNH2 3.1 inh -105
CC[C@@]12CCCN3CCc4c(n(c5ccccc45)C(=O)C1)[C@H]32	SW480 rereplic 11µM, MCF10A rerep inconclusive (no result: KB-3-1 cytotox, KCNH2 3.1 inh, KB-V1 MDR tox, hERG WT inh)
CC(=O)C(C(C)=O)c1c(Cl)c(O)c(O)c2c(C(=O)c3ccccc3)coc12	KB-3-1 cytotox 13µM, MCF10A rerep inconclusive, KB-V1 MDR tox inconclusive
CCOC(=O)N1CCC(N(CCOC)C(=S)Nc2cccc(SC)c2)CC1	none
COc1ccc(OC)c(S(=O)(=O)N2CCC(C(=O)Nc3cc(C)ccc3C)CC2)c1	SW480 rereplic 4.6µM, MCF10A rerep inconclusive, KB-V1 MDR tox inconclusive
O=C(NC1CC2CCCC(C1)N2C(=S)NCCc1ccccc1)C1CC1 (stereo unspecified)	none
NC(=S)N/N=C/c1ccc(C23CC4CC(CC(C4)C2)C3)cc1	SW480 rereplic 7.3µM, KB-3-1 cytotox inconclusive, MCF10A rerep inconclusive
O=C(CSc1cccc[n+]1[O-])CSc1cccc[n+]1[O-]	SW480 rereplic 6.5µM, KB-V1 MDR tox inconclusive
CCOc1ncccc1C(=O)NNC(=O)c1ccc(NS(=O)(=O)c2cccs2)cc1	none
CCOc1ccccc1N1CCN(C2=C(NS(=O)(=O)c3cccs3)C(=O)c3ccccc3C2=O)CC1	KB-3-1 cytotox inconclusive, MCF10A rerep 23.1µM, KB-V1 MDR tox inconclusive
COc1cc(/C=c2\s/c(=C\C(=O)C(C)(C)C)[nH]c2=O)cc(OC)c1OC	SW480 rereplic 4.1µM, MCF10A rerep 18µM, KB-V1 MDR tox inconclusive (no result: hERG WT inh)
